# Measurements reported in PubChem BioAssay.
# Test: binders of probe aFGF10 on microarray, primary screen, stem cell growth factor project, biochemical, small-molecule microarray, fluorescence 635/667 (AID 1071);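 note: score merges 667 nm spot intensity and signal to noise from triplicate slides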
# Settings: higher = more signal
row,SMILES,composite z-score
1,COC(=O)[C@@]1(Cc2ccc(OC)cc2)[C@H]2c3cc(C(=O)N(C)C)n(Cc4cc(C)n(C)n4)c3C[C@H]2CN1C(=O)c1ccccc1,1.26
2,O=C(NCc1ccccc1)[C@]1(Cc2ccccc2)N=C(c2ccc(OCCCO)cc2)O[C@@H]1c1ccccc1,0.885
3,[N-]=[N+]=NCc1ccccc1[C@H]1OC(c2ccc(OCCCO)cc2)=N[C@@]1(Cc1ccccc1N=[N+]=[N-])C(=O)N1CCCCC1,0.263
4,COCCOC(=O)N1C(=O)[C@@]2(c3ccccc31)[C@H](c1ccc(OCCO)cc1)N1[C@H](c3ccccc3)[C@H](c3ccccc3)OC(=O)[C@H]1[C@@H]2C(=O)NC[C@H](O)c1ccccc1,0.228
5,COc1ccc(C(=O)Nc2ccc3c(c2)[C@]2(O[C@@H](CCO)[C@H]([Si](C)(C)c4ccc(OC)cc4)[C@H]2C)C(=O)N3Cc2ccccc2)cc1,-0.0615
6,CN(C)C(=O)[C@]1(Cc2ccccc2N=[N+]=[N-])N=C(c2ccc(OCCCO)cc2)O[C@@H]1c1ccccc1CN=[N+]=[N-],0.794
7,COCCOC(=O)N1C(=O)[C@@]2(c3cc(C#Cc4ccc(OC)cc4)ccc31)[C@H](C(=O)N1CCc3cc(OC)c(OC)cc3C1)[C@H]1C(=O)O[C@H](c3ccccc3)[C@H](c3ccccc3)N1[C@@H]2c1ccc(O)cc1,0.64
8,COc1ccc(C#Cc2ccc3c(c2)[C@]2(C(=O)N3)[C@H](C(N)=O)[C@H]3C(=O)O[C@H](c4ccccc4)[C@H](c4ccccc4)N3[C@@H]2c2ccc(O)cc2)cc1,0.665
9,COc1ccc([Si](C)(C)[C@@H]2[C@@H](CCO)O[C@]3(C(=O)N(Cc4ccccc4)c4ccc(N5C(=O)COc6ccccc65)cc43)[C@H]2C)cc1,0.2
10,CC(C)(C)OC(=O)CC[C@@]1(C(=O)N2CCCCC2)N=C(c2ccc(OCCCO)cc2)O[C@@H]1c1ccccc1CN=[N+]=[N-],0.355
11,CC(C)C(CO)N1C(=O)[C@@H]2[C@H]3C(=O)OCC=C[C@H]3OC23C=CCN(CCN2CCOCC2)C(=O)[C@@H]13 (stereo not given in full),-0.351
12,CN1C(=O)C2C=CC(C(O)c3cccc4ccccc34)N(NC(=O)OC(C)(C)C)C2C1=O (stereo not given),0.586
13,COCCOC(=O)N1C(=O)[C@@]2(c3cc(C#Cc4ccc(OC)cc4)ccc31)[C@H](C(=O)N1CCc3cc(OC)c(OC)cc3C1)[C@H]1C(=O)O[C@H](c3ccccc3)[C@H](c3ccccc3)N1[C@@H]2c1ccc(OCCO)cc1,0.452
14,CCOC(=O)C1=CC[C@@H](c2ccccc2)N(S(=O)(=O)c2ccc(C)cc2)[C@H]1C=C(C)C,0.831
15,C[N+](C)(C)CCCC[C@@H]1NC(=O)[C@H]2C[C@@H](C(=O)NCCCCCCN)[C@@H](c3cccc(OCCO)c3)N2C1=O,0.765
16,COC(=O)C(CC#Cc1ccc2c(c1)[C@]1(C(=O)N2)[C@H](c2ccc(O)cc2)N2[C@H](c3ccccc3)[C@H](c3ccccc3)OC(=O)[C@H]2[C@@H]1C(N)=O)C(=O)OC,-1.89
17,CCOc1cc(C(O)C2C=CC3C(=O)NC(=O)C3N2Nc2ccccn2)ccc1O (stereo not given),0.458
18,C[N+](C)(C)CCCCCCNC(=O)[C@@H]1C[C@@H]2C(=O)NCC(=O)N2[C@@H]1c1cccc(OCCO)c1,-0.114

row,SMILES,composite z-score
1,O=C1c2ccccc2C(=O)C2CC([C@H]3Oc4ccccc4S(=O)(=O)N4CCC[C@@H]34)=CCC12 (stereo not given in full),-0.159
2,CCCc1cc2c(n1Cc1ccc(OC)cc1)C(C)C1CN(C(=O)c3ccccc3)C(C)(C(=O)OC)C21 (stereo not given),0.345
3,CC(=O)NCCCC[C@@H]1NC(=O)[C@@H]2C[C@H](C(=O)NCCCC[N+](C)(C)C)[C@H](c3cccc(OCCO)c3)N2C1=O,-0.194
4,[N-]=[N+]=Nc1ccccc1[C@@H]1OC(c2ccc(OCCCO)cc2)=N[C@]1(CCS(=O)(=O)c1ccccc1)C(=O)NCc1ccccc1,0.655
5,CN(C)CCCC[C@@H]1NC(=O)[C@H]2C[C@@H](C(=O)NCCCCCCNC(=O)CS)[C@@H](c3ccc(O)cc3)N2C1=O,0.165
6,COC(=O)[C@@]1(Cc2ccc(OC)cc2)[C@H]2c3cc(C(=O)N4CCCC4)n(Cc4ccc(C)o4)c3C[C@H]2CN1C(=O)c1ccccc1,1.15
7,O=C1N(Cc2ccccc2)c2ccccc2[C@H]2OC(c3ccc(OCCCO)cc3)=N[C@@]12CCS(=O)(=O)c1ccccc1,0.951
8,COCCCNC(=O)[C@]1(Cc2ccccc2)N=C(c2ccc(OCCCO)cc2)O[C@@H]1c1ccccc1N=[N+]=[N-],0.632
9,CCCCC(=C=CC[C@H](O)c1cccc(OCCO)c1)C[C@H](O)COCc1ccccc1,0.205
10,COC(=O)c1ccc(OC)c(/C=C\CC(CCc2ccccc2)OC(=O)c2ccncc2)c1 (stereo not given),-0.293
11,COc1ccc([Si](C)(C)[C@H]2[C@H](CC(=O)N3CCC[C@H]3CO)O[C@@]3(C(=O)N(Cc4ccc(N5C(=O)c6cccc7cccc5c67)cc4)c4ccccc43)[C@@H]2C)cc1,0.751
12,COc1cc(NN2C(C(O)c3ccc(I)cc3)C=CC3C(=O)N(C)C(=O)C32)cc(OC)c1OC (stereo not given),0.0488
13,C=CCC(OC(C)=O)[C@@H]1[C@@H](N(Cc2ccc(-c3ccccc3)cc2)C(=O)c2cccc3ccccc23)c2cc(OCCCO)ccc2N1C(=O)c1ccc2ccccc2n1 (stereo not given in full),-0.0251
14,C=CCC(OC(C)=O)[C@@H]1[C@@H](N(Cc2cccc3ccccc23)C(=O)Cc2ccc(F)cc2)c2cc(OCCCO)ccc2N1C(=O)Cc1ccc(OC)cc1 (stereo not given in full),0.493
15,O=C1O[C@H](c2ccccc2)[C@H](c2ccccc2)N2[C@H]1[C@@H](C(=O)N1CCN(c3ncccn3)CC1)[C@]1(C(=O)Nc3ccc(C#CCCO)cc31)[C@H]2c1ccccc1OCCO,0.931
16,COC(=O)[C@@]1(Cc2ccccc2)[C@H]2c3cc(C(=O)N4CCCC4)n(CCO)c3C[C@H]2CN1C(=O)c1ccccc1,0.77
17,COCCCNC(=O)[C@@]1(Cc2ccccc2I)c2ccccc2C(=O)N(Cc2ccccc2Cl)[C@H]1c1ccc(CO)cc1,0.293
